The full ranking holds about 1,800 sequences; the median of “median log2 fold change of GCK-ALFA target abundance (FLAG IP / Myc IP barcode read proportion)” is about 0.14, and the lowest 2% start at about -0.84. This excerpt belongs to a sample that is enriched for the lowest values.
T1: TRAF2, Q12933
T1 chain: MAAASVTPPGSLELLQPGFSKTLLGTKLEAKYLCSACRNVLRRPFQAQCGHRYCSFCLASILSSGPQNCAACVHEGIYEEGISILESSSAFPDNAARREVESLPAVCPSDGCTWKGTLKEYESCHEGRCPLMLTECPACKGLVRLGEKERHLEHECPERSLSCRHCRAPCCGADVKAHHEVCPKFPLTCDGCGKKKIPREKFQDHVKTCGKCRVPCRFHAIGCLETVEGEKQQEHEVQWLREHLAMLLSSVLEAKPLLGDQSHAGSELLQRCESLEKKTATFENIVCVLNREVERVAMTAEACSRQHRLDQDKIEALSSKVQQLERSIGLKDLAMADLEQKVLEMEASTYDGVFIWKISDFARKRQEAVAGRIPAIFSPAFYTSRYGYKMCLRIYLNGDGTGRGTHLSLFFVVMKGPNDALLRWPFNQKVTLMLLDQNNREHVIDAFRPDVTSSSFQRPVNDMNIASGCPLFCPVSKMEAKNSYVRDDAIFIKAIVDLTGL

B1: traf2_out_11_155_685 (protein)
chain: EEKQKINNELVDKISEIADKAKAEARAIAAATAAAHPEAAAALAATLEASAGFGLSSFLGRLAATFRALGLADAAAQVEALRAQAQKEMNAAVKEAEEKL
B2: traf2_out_11_169_804 (protein)
chain: EEAEKNREINDFALELNDEAVARLEEAALALAREAGLDPEEVRAIFEAHKGKSLSAVAAALIRHFRERGAEAAAEAVLALYEELKEEINKKMTEKIKELE
B3: traf2_out_18_3_1946 (protein)
chain: SEEERKKYSEKLDEVFDDTGAEILARARALVAEDPRFQPALDAIEAIAARGPRPATMANTLIDALRALGYEEEAAAVEEYYSEKAKEASELIKKYEEAIK
B4: traf2_out_17_178_1710 (protein)
chain: SKAEARATISAATDRMIDLAEAAAAELLAIAEAEGDLSPEELAELRRARRLGSARTTLALMRRAIPKLKSAERVQALLDRFEAEYAALAKEIAAALEKYE
B5: traf2_out_17_178_1731 (protein)
chain: SREEILKKISEKADELLDTNKEAMDELRKIAEKEGVLTPELREKLDAVHRNANLYALEEVFDEVIEKTKSKEEVEKLKEETSKKMRELNKEIQALVEELE
B6: traf2_out_6_156_2382 (protein)
chain: DIEKILEEAKKKIEELIKKLSKAPESKKIRYINEIAGTVYRALQKLRDLGASLEELKEFTEEIKKFVEEQLEKYGLDESTKNLILSSINAVGEVALREAA
B7: traf2_out_20_3_2262 (protein)
chain: DELRAKAEAALAEAEALLAELAPRLPAADAARLQELLDAAKAAFATDLRDALVYLSELRRLALALAEEARAAGDAALAAALEALADAVGRAANYVYKIIE
B8: traf2_out_20_38_2004 (protein)
chain: SEEEEEEKRLEKIIQAANDALDAWEARFAALKAEGKSVEEIAEIAKEEIRRLLTAAGLEEEAEELVAQVDLVLDSPDAERLIARILARAAALVTQKKLQE
B9: traf2_out_20_38_2006 (protein)
chain: SEEEEEEKRLQKIIDAANEELDRWEKEIEELRAEGKSVEEIAEIAKKRIREMLTAAGLEEEAEELIAQVDTVLDSPDAERAIARILARAAALVTQKKLQE
B10: traf2_out_11_131_660 (protein)
chain: MDAVATARSAAERVDALLALAETLSPEERHRLALHALDTIEAVAEYLTSHVSTMTKEEVKEAARILREARDRVLALDPRVAPEAAEVEEAIKKLLEAAEE
B11: traf2_out_12_161_940 (protein)
chain: SSEHFQELSDVANKAFDKAQEIVDRVAEVSPALRPTFLAVARSLTLPVEEARAILDAAIAAHEAELTPEQLAEVRALGDELLAIQKEAQEEIKKIQEKYR
B12: traf2_out_3_89_2294 (protein)
chain: SMEQEKKLEEMRKRMEAYLRGFERSARWVARQMVADGMSLDTIRGVLEAARTALLEVLRESAEEAGLSPEQIEELVEEARERLERIVEEVVEEARREREA
B13: traf2_out_16_171_1431 (protein)
chain: SAEEKEKALKEEIDKERDDIIERMETAVEVTPLISKETGLTVEQIAKGFRSTMDDRIEALKKKYEEAAKTASEEVKKYMKERLEEIEKAKEEALKKILEI
B14: traf2_out_13_95_1115 (protein)
chain: SKELAEKIMEISDKALDQANALLDALEAKIKASGKLAPEVAAALAAAKKSTISTAIHTLKELAKKYPEFKADFEATIAQLEQIRRDAGREVAKLIKEEKE
B15: traf2_out_16_104_1404 (protein)
chain: AEAKQAEFDAIIAELEAIADKLQKIANKLYKLYLKADPETKVKLSDALVKASEARRAALEAAERAREARETGGDLAEARAALAKAKEEAAKVEKEVKELE
B16: traf2_out_17_162_1515 (protein)
chain: SALEEELAKLEKELKKIEKELKELKEKLKDLDKMSKEELTDLLVEASEARRRALELAERLEELKPEIGEERAGKLIAEARKLAEELQKIANKIYKKLEEK
B17: traf2_out_14_149_1232 (protein)
chain: SAEQEKLRAAAEINAEIAAALDEVLALLDAGKVEEAKALLRATIAELRARGAAHGITVSGLFVLEEILALLDTDVEAAKAAAAAARARARNAAEAFREMA
B18: traf2_out_20_3_2202 (protein)
chain: EELEKKLEEELEKAEELLKKAKELADPETAKKLDELIKRLKESRELSYEDRLVELSEIRREVLLLAQQAKAEGNEELAKVLEEAAEAINRAKNLVYKIIE
B19: traf2_out_13_95_1184 (protein)
chain: SEETKKKINEIADDMLEKVEKILTELAEKVKDDPEVKKAVEEIKKTAVTKGIHTAIGELKELAKKYPEYKELINEAIEKIEEIRREAGKKVAEILKEEEE
B20: traf2_out_20_3_2107 (protein)
chain: KELEEELEKELEEAIKLLEEAAKLADEETAKRLEELRKRVEASRELPYTDRLVALSEVRREVLALAQEAEAAGKEELAKVLEEAADELNKAMNLLMKIIE
B21: traf2_out_15_48_1346 (protein)
chain: DIEKEQKIASEIADDSDKLKDKVAKELEELQKKANPEEAAILDELIAAIRSGASLRTVRGLLLQAQPKFSPETAAKLKALAEEIDELIRENSKRYNEVLK
B22: traf2_out_18_117_1795 (protein)
chain: SEREEIIEELEELAERLGKAASELGKAVLDNWEKLTPEEKSEAMDVLADLSAVRRRAQELIHKIKTENIPVEEARKELEELKKEAEAALAAAEAKIARIK
B23: traf2_out_9_108_2595 (protein)
chain: MTEEEKEEETYEKILKLAKDFLERYDVSEELRADMEAAIEQAEKLRKEGEKRTANILIAISTARVAYEIGEEAVKDFLAELKKIDERSYNAAKRMVKLLK
B24: traf2_out_13_95_1087 (protein)
chain: SAETNAKINEIADKMMEKIEAILDKLSEEVADDPELKAEVEAAKELAITRGVNEAIHKLRELSKAHPEYKEKLDKAIDEIEKVKREASKEISKLLKEEKE
B25: traf2_out_6_3_2532 (protein)
chain: SHMSLLKDAKTVLENMGITTIEELKALVKAEVNAIKKLISRKDVDEADLAGARSVVALSRAMVEVAKETLPDFTEEDYEELNKLLEETEKLIKEREEKLK
B26: traf2_out_17_178_1748 (protein)
chain: NEEELKKIINEKNNEIADIAEKLAEEILKLAKEDPSISPETLALIEEARRNGSHNTAVALFLEASKNEETKKKVEELHKKASEEMNKLAKEREEAIEKYK
B27: traf2_out_11_104_639 (protein)
chain: LTREQAREFNDFAMAKEDEARAVAAELAAALEAAGETAAAARVRAALAHPGAGISTFRNLLEDLLPTLSPAAAAQARAAIARLAALQREVSAKLNELEAK
B28: traf2_out_6_156_2377 (protein)
chain: TKEEILKKAKEKIEKEIKKLAEASEEKKIKYISEIAGAVYKALQALREAGASVEEIKKAVEELKKVAEEEAKKAGLPEDTINLLLSSINAVGEVALREAE
B29: traf2_out_17_178_1665 (protein)
chain: TKEEERKKISELTDKLIDLAEAAADRALALAEREGDLSPEELAALREARRRGSATDVRALMRRWIPRLRSAAELGALLEEFEAEYRKLSKEIAEAYEKYE

Molecular target: T1, TRAF2, Q12933
Assay: median log2 fold change of GCK-ALFA target abundance (FLAG IP / Myc IP barcode read proportion) (log2 ratio); each designed protein is fused to an ALFA-tag nanobody in HEK293 cells to bring the named protein to FLAG-tagged glucokinase (GCK); Myc marks an untargeted standard; higher = target protein stabilised (more abundant)
Settings: target protein: 3xFLAG-MCP-GCK-ALFA reporter; HEK293 landing pad (RPLP)
Procedure: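 LABEL-seq trans screen in HEK293 landing-pad cells. Each de novo designed 100-aa effector handle, binding the indicated effector (E3 ligase, DUB or autophagy protein), is fused to a constant NbALFA target handle and induced with 2 ug/mL doxycycline. A FLAG-MCP-GCK-ALFA target and a Myc-MCP standard reporter were transfected, and after 48 h circRNA barcodes were recovered by anti-FLAG and anti-Myc IP and sequenced. The value is the median across barcodes (at least 3 per design) of log2(FLAG/Myc read-proportion ratio), with the two transfection replicates pooled. Negative values mean degradation and positive values mean stabilisation of the target.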
B1 was tested, and the “median log2 fold change” value was 0.177.
With B2 the “median log2 fold change” value was 0.243.
B3 was tested, and the “median log2 fold change” value was 0.267.
In the case of B4, the “median log2 fold change” value is reported as -0.136.
In the case of B5, the “median log2 fold change” value is reported as 0.639.
B6 was tested, and the “median log2 fold change” value was 0.0808.
With B7 the “median log2 fold change” value was 0.219.
With B8 the “median log2 fold change” value was -1.04.
In the case of B9, the “median log2 fold change” value is reported as -0.29.
With B10 the “median log2 fold change” value was 0.0927.
For B11, the “median log2 fold change” value was -1.56.
With B12 the “median log2 fold change” value was -0.433.
B13 was tested, and the “median log2 fold change” value was 0.175.
With B14 the “median log2 fold change” value was -0.178.
With B15 the “median log2 fold change” value was 0.341.
With B16 the “median log2 fold change” value was 0.222.
With B17 the “median log2 fold change” value was 0.339.
For B18, the “median log2 fold change” value was -0.0195.
With B19 the “median log2 fold change” value was -0.726.
With B20 the “median log2 fold change” value was 0.327.
B21 was tested, and the “median log2 fold change” value was 0.203.
B22 was tested, and the “median log2 fold change” value was 0.171.
With B23 the “median log2 fold change” value was -0.632.
In the case of B24, the “median log2 fold change” value is reported as 0.249.
With B25 the “median log2 fold change” value was -1.3.
B26 was tested, and the “median log2 fold change” value was 0.486.
B27 was tested, and the “median log2 fold change” value was 0.214.
B28 was tested, and the “median log2 fold change” value was 0.122.
In the case of B29, the “median log2 fold change” value is reported as 0.057.
